# From PubChem BioAssay (NCI)
# About 83,000 compounds went through this panel and 20% of them were active in at least one assay; those are over-represented in the sample as a whole.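 The test compound was applied at a single concentration to cells in 96-well plates for 48 hours, and percent growth was recorded.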 A number with no mark means an inactive call. Calls of active or inactive are those of the source. How the source made its calls: active means growth percent below 10; inactive means the rest.
# Legend:
# Test in all cases: NCI-60 one-dose screen, 48 h (100 = growth as untreated, 0 = no growth, -100 = all killed)
# Settings in all cases: 10 µM unless noted
# HCT-15 colon = tested on: HCT-15 colon
# HT29 colon = tested on: HT29 colon
# SNB-75 CNS = tested on: SNB-75 CNS
# SNB-19 CNS = tested on: SNB-19 CNS
# U251 CNS = tested on: U251 CNS
# PC-3 prostate = tested on: PC-3 prostate
# SK-MEL-5 melanoma = tested on: SK-MEL-5 melanoma
# UACC-62 melanoma = tested on: UACC-62 melanoma
# LOX IMVI melanoma = tested on: LOX IMVI melanoma
# SK-MEL-28 melanoma = tested on: SK-MEL-28 melanoma
# SK-MEL-2 melanoma = tested on: SK-MEL-2 melanoma
# EKVX NSCLC = tested on: EKVX NSCLC
# SN12C renal = tested on: SN12C renal
# UO-31 renal = tested on: UO-31 renal
# TK-10 renal = tested on: TK-10 renal
# ACHN renal = tested on: ACHN renal
# A498 renal = tested on: A498 renal
# CCRF-CEM leukemia = tested on: CCRF-CEM leukemia
# MOLT-4 leukemia = tested on: MOLT-4 leukemia
Compound,growth (HCT-15 colon),growth (HT29 colon),growth (SNB-75 CNS),growth (SNB-19 CNS),growth (U251 CNS),growth (PC-3 prostate),growth (SK-MEL-5 melanoma),growth (UACC-62 melanoma),growth (LOX IMVI melanoma),growth (SK-MEL-28 melanoma),growth (SK-MEL-2 melanoma),growth (EKVX NSCLC),growth (SN12C renal),growth (UO-31 renal),growth (TK-10 renal),growth (ACHN renal),growth (A498 renal),growth (CCRF-CEM leukemia),growth (MOLT-4 leukemia)
O=C(O)c1cn(C2CC2)c2cc(N3CCN(C(=O)CSc4nc(NS(=O)(=O)c5ccccc5)cc(=O)[nH]4)CC3)c(F)cc2c1=O,94.9%,119%,98.8%,99.3%,97.7%,85%,94.6%,83.8%,90.9%,98%,79.7%,105%,98.6%,82%,118%,102%,113%,81%,
Cc1cn(-c2nc3c(c(NCc4ccccc4)n2)COCC3)c2cccc(C(N)=O)c12,81.9% [0.5 µM],63.4% [0.5 µM],107% [0.5 µM],97.4% [0.5 µM],93.5% [0.5 µM],83.8% [0.5 µM],-20.3% [0.5 µM] (active),44.3% [0.5 µM],16.3% [0.5 µM],96.5% [0.5 µM],38.1% [0.5 µM],85.9% [0.5 µM],30.8% [0.5 µM],55% [0.5 µM],83.2% [0.5 µM],39.5% [0.5 µM],85.1% [0.5 µM],49.1% [0.5 µM],60.6% [0.5 µM]
COc1ccc(-c2cnc(-c3ccc(F)cc3)[nH]2)cc1,53.2%,16.4%,98.6%,98.5%,33.3%,73.7%,101%,82.2%,6.54% (active),110%,113%,90.7%,99%,84.5%,230%,105%,97.1%,-48.2% (active),54.7%
CC1(C)N=C(N)N=C(N)N1c1ccc(F)c(C(F)(F)F)c1,45.8%,19.3%,59%,44%,47.2%,34.3%,22.8%,24.3%,21.4%,97.8%,54.4%,65.2%,47.4%,41.8%,65.5%,36%,93.1%,20.8%,
CC(C)(C)NC(C1=CC(C)(C)c2ccccc2C1=O)c1ccccc1 (stereo not given),-58.7% (active),-60.2% (active),16.3%,25%,-67.7% (active),-79% (active),3.82% (active),-23.5% (active),-66% (active),-10.5% (active),-65.1% (active),-1.1% (active),-14.3% (active),-97.4% (active),-6.87% (active),-10.5% (active),45.1%,-5.2% (active),-47.4% (active)
O=[N+]([O-])c1ccc(NS(=O)(=O)c2ccccc2)c2ccccc12,46.8%,57.5%,42.5%,48.4%,37.5%,53.2%,0.136% (active),22.7%,43.8%,37.5%,12.1%,38.2%,44.5%,25.5%,53.1%,63.6%,35.9%,40.3%,38%
CCOC(=O)C(C)(CSSCC(C)(NC(=O)c1ccc2ccccc2c1)C(=O)OCC)NC(=O)c1ccc2ccccc2c1 (stereo not given),82.2%,81.2%,107%,86%,94.8%,108%,109%,96.1%,89%,132%,107%,90.3%,104%,80.6%,103%,102%,136%,-42.5% (active),53.1%
NS(=O)(=O)c1ccc(-n2nc(-c3ccc(Cl)cc3)ccc2=O)cc1,84.5%,104%,86%,86.8%,104%,85.6%,83.1%,61.4%,95.8%,90.3%,86.1%,99.7%,109%,91.7%,123%,101%,102%,86.4%,96.4%
